Columns and labels:
Conditions in all cases: concentration: 1 μM, replicates: in singlicate; n = 1
[1] = test system: CDK8
[2] = test system: CDK9
[3] = test system: CDKL1
[4] = test system: CDKL2
[5] = test system: CDKL3
[6] = test system: CDKL5
[7] = test system: CHEK1
[8] = test system: CHEK2
[9] = test system: CIT
[10] = test system: CLK1
[11] = test system: CLK2
[12] = test system: CLK3
[13] = test system: CLK4
[14] = test system: CSF1R-autoinhibited
[15] = test system: CSF1R
[16] = test system: CSK
[17] = test system: CSNK1A1L
[18] = test system: CSNK1A1
[19] = test system: CSNK1D
[20] = test system: CSNK1E
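Further: KINOMEscan kinase panel screen.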

SMILES	%Inh [1] [%]	%Inh [2] [%]	%Inh [3] [%]	%Inh [4] [%]	%Inh [5] [%]	%Inh [6] [%]	%Inh [7] [%]	%Inh [8] [%]	%Inh [9] [%]	%Inh [10] [%]	%Inh [11] [%]	%Inh [12] [%]	%Inh [13] [%]	%Inh [14] [%]	%Inh [15] [%]	%Inh [16] [%]	%Inh [17] [%]	%Inh [18] [%]	%Inh [19] [%]	%Inh [20] [%]
Cc1occc1-c1ncc(OC[C@@H](N)Cc2c[nH]c3ccccc23)cc1-c1ccc2[nH]nc(C)c2c1.O=C(O)C(F)(F)F [GSK682037]	25	22	11	43	0	0	0	0	99.1	32	63	25	9	0	1	0	97.3	97	97.8	99.9
O=C(O)C(F)(F)F.O=C(O)C(F)(F)F.O=c1[nH]ccc2nc(N[C@@H]3CCCNC3)nc(Nc3ccc(S(=O)(=O)N4CCOCC4)cc3)c12 [GSK2177277]	0	17	64	45	0	42	100	74	76	76	98.9	41	79	83	99.9	51	99.7	99.9	98.7	99.9
c1ccc(-c2cnc3nccnn23)cc1 [AH20685]	49	0	11	0	0	8	0	0	0	4	0	0	11	14	0	0	0	0	11	0
COc1ccc(Nc2nccc(N3CCC(NC(=O)Nc4cccc(OC)c4)C3)n2)cc1 (centres unmarked) [GSK1379742]	72	0	0	49	0	0	0	0	14	26	0	39	9	0	0	0	19	0	1	34
COc1ccc(CNC(=O)NC2CCN(c3ccnc(Nc4ccc(F)cc4)n3)CC2)cc1 [GSK1379788]	45	0	9	22	0	0	0	34	28	13	0	11	0	19	8	0	9	0	42	63
Cc1cccc(Nc2nc(N[C@H]3CCNC3)ncc2C(N)=O)c1.Cl [GSK2197149]	0	7	12	7	0	0	52	71	76	51	71	37	33	0	87	0	78	75	67	86
Nc1ncnc2c1nc(-c1ccccc1)n2-c1ccccc1 [SKF-97293]	0	0	3	0	7	14	4	11	11	15	28	25	20	22	7	22	0	0	10	23
COc1ccc(-c2coc3ccc(-c4nnc(SCc5ccc(OC)c(C(F)(F)F)c5)o4)cc23)cc1	20	1	11	0	0	1	0	18	0	26	1	0	18	7	0	16	0	0	0	0
Cc1ccc(S(=O)(=O)Nc2ccc(Nc3nccc(Nc4cccc5[nH]ncc45)n3)cc2)cc1 [GSK581271]	13	0	2	22	0	0	0	0	28	85	0	13	87	0	22	0	5	0	46	36
CC(C)c1nc(-c2cccc(NS(=O)(=O)c3c(F)cccc3F)c2F)c(-c2ccnc(Nc3ccc(N4CCOCC4)nc3)n2)s1 [GSK2008607]	14	93	54	99.3	4	90.2	0	60	95.1	0	0	0	0	0	86	98	0	0	0	4
